Consider 17 compounds from PubChem BioAssay.

The structures appear in SMILES notation. The source made the active and inactive calls. Unless noted, no rule for the calls is given here.

Experiment [1] has as its system XIP peptide (Xip251-270) binding. The experiment can be described thus: small-molecule binders of XIP peptide, primary screen, biochemical, small-molecule microarray, fluorescence 635/667 nm, 0.1 µg/mL protein (AID 1182). The note with it: fluorescent protein binding, 635 nm, higher = more signal, called active from +8 up or from −8 down.
Experiment [2] deals with XIP peptide (Xip251-270). The experiment can be described thus: small-molecule binders of XIP peptide, primary screen, biochemical, small-molecule microarray, fluorescence 635/667 nm, 0.5 µg/mL protein (AID 1183). The note with it: small-molecule microarray binding, fluorescence 635 nm; higher = more signal.
Experiment [3] in a line: Plasmodium falciparum growth inhibition, primary screen, strain 3D7, DAPI fluorescence, 100 nL (AID 1184).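 Also: parasites grown inside human red blood cells in medium with human serum.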 Conditions: P. falciparum 3D7 growth, 3 d, higher = more signal.
Experiment [4] deals with Homeobox protein Hox-A13 (Mus musculus) (UniProt Q62424). The experiment can be described thus: inhibitors of HoxA13-DNA binding, primary screen, biochemical, fluorescence polarization, labeled oligonucleotide (AID 1185). Conditions: 15 min, higher = more signal, called active from +8 up or from −8 down.
Chain of Homeobox protein Hox-A13 (Mus musculus) (Q62424 whole entry, looked up): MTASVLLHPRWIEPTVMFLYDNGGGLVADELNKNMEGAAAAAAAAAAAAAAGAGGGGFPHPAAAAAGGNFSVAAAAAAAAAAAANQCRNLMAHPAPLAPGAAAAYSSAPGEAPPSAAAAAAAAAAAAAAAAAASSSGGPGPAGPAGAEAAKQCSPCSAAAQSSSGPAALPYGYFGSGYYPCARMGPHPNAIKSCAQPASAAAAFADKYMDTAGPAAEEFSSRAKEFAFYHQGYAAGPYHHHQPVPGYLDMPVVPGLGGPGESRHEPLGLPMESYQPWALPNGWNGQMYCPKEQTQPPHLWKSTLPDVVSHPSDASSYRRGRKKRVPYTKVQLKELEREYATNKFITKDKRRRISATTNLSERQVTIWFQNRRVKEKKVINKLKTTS
A short description of experiment [5]: inhibitors of hydroxyurea-induced Chk1 phosphorylation, primary screen, imaging, HeLa, phospho-Chk1 antibody, percent positive cells (AID 1186). The note with it: hydroxyurea-induced phospho-Chk1 immunofluorescence imaging, higher = more signal.
Experiment [6] can be described thus: inhibitors of hydroxyurea-induced Chk1 phosphorylation, primary screen, imaging, HeLa, phospho-Chk1 nuclear intensity (AID 1187). The note with it: hydroxyurea-induced phospho-Chk1 immunofluorescence imaging, higher = more signal.

As for `O=C1O[C@@H](c2ccccc2)[C@@H](c2ccccc2)N2[C@@H](c3ccc(O)cc3)[C@]3(C(=O)Nc4ccc(C#CC5(O)CCCCCC5)cc43)[C@@H](C(=O)N3CCN(c4ncccn4)CC3)[C@H]12`, the figures for the composite z-score in experiment [1] and in experiment [2] were 0.328 (inactive) and 0.559, respectively. In addition, the z-score is -2.02 in experiment [3], -1.72 (inactive) in experiment [4], -0.206 (inactive) in experiment [5] and -0.624 (inactive) in experiment [6].
`CCCN1C(=O)[C@@H]2Cc3c([nH]c4ccccc34)[C@@H](c3cccc(O)c3)N2C1=O`: the composite z-score in experiment [1] was -0.227 (inactive); in experiment [2], 0.181. In addition, the z-score is 1.39 in experiment [3], -0.802 (inactive) in experiment [4], -0.0463 (inactive) in experiment [5] and -0.202 (inactive) in experiment [6].
`CCOC(=O)C[C@H]1[C@H](OC(=O)c2ccccc2-c2ccccc2)[C@@H](NC(=O)c2ccccc2)c2cc(OCCCO)ccc2N1C(=O)Cc1ccc(OC)cc1`: the composite z-score in experiment [1] was -0.231 (inactive); in experiment [2], -0.73. Further, the z-score is -0.375 in experiment [3], -2.77 (inactive) in experiment [4], 0.237 (inactive) in experiment [5] and 0.356 (inactive) in experiment [6].
For the compound `COCCOC(=O)N1C(=O)[C@@]2(c3cc(C#CCC(C(=O)OC)C(=O)OC)ccc31)[C@H](C(=O)N1CCCCCCC1)[C@H]1C(=O)O[C@H](c3ccccc3)[C@H](c3ccccc3)N1[C@@H]2c1ccc(O)cc1`, the figures for the composite z-score in experiment [1] and in experiment [2] were 0.825 (inactive) and 0.729, respectively. Further, the z-score was -2.22 in experiment [3], -0.454 (inactive) in experiment [4], -0.15 (inactive) in experiment [5] and -0.367 (inactive) in experiment [6].
In the case of `COCCCNC(=O)[C@@H]1c2ccccc2C(=O)N(Cc2cc(F)cc(C(F)(F)F)c2)[C@H]1c1ccc(CO)cc1`, the composite z-score in experiment [1] was -0.0408 (inactive); in experiment [2], -0.0784. In addition, the z-score was -0.288 in experiment [3], -2.79 (inactive) in experiment [4], 0.0176 (inactive) in experiment [5] and -0.299 (inactive) in experiment [6].
`CCCCC=C[C@@H](NC(=O)CCc1ccccc1)c1ccccc1`: the composite z-score was 0.286 (inactive) in experiment [1] and 0.518 in experiment [2]. Also, the z-score is -0.425 in experiment [3], -0.0682 (inactive) in experiment [4], -0.522 (inactive) in experiment [5] and -0.805 (inactive) in experiment [6].
For the compound `COCCCNC(=O)[C@]1(Cc2ccccc2CN=[N+]=[N-])N=C(c2ccc(OCCCO)cc2)O[C@@H]1c1ccccc1CN=[N+]=[N-]`, the values for the composite z-score in experiment [1] and in experiment [2] were 0.22 (inactive) and 0.744, respectively. Moreover, the z-score in experiment [3] is -2.48; in experiment [4], -2.43 (inactive); in experiment [5] it was -0.0731 (inactive); in experiment [6] it was -0.303 (inactive).
On to `COC(=O)[C@@]1(Cc2ccccc2N=[N+]=[N-])N=C(c2ccc(OCCCO)cc2)O[C@H]1c1ccccc1`, for which the composite z-score in experiment [1] is 0.37 (inactive); in experiment [2], 0.601. For the same compound, the z-score was -1.85 in experiment [3], -3.98 (inactive) in experiment [4], 0.069 (inactive) in experiment [5] and -0.447 (inactive) in experiment [6].
Consider `O=C1O[C@H](c2ccccc2)[C@H](c2ccccc2)N2[C@H]1[C@@H](C(=O)NC[C@H](O)c1ccccc1)[C@]1(C(=O)Nc3ccccc31)[C@H]2c1ccccc1OCCO`, for which the values for the composite z-score in experiment [1] and in experiment [2] were 2.18 (inactive) and 0.807, respectively. The z-score in experiment [3] is -0.635; in experiment [4] it was -3.48 (inactive); in experiment [5] it was -0.517 (inactive); in experiment [6], -0.538 (inactive).
With `C=CCNC(=O)[C@@H]1[C@H]2C(=O)O[C@H](c3ccccc3)[C@H](c3ccccc3)N2[C@H](c2ccc(O)cc2)[C@@]12C(=O)Nc1ccc(C#CCCO)cc12`, the figures for the composite z-score in experiment [1] and in experiment [2] were 3.57 (inactive) and 0.693, respectively. Also, the z-score in experiment [3] was -0.37; in experiment [4], -5.14 (inactive); in experiment [5], -0.154 (inactive); in experiment [6] it was -0.0542 (inactive).
Take `COCCCNC(=O)[C@@]1(Cc2ccccc2)COC(c2ccc(OCCCO)cc2)=N1`: the composite z-score was 0.506 (inactive) in experiment [1] and 0.811 in experiment [2]. The z-score is -0.723 in experiment [3], -4.31 (inactive) in experiment [4], -0.0447 (inactive) in experiment [5] and -0.109 (inactive) in experiment [6].
Turning to `CCC[C@@H]1C[C@@]1(CCC)[C@@H](NC(=O)c1cccs1)c1ccc(Cl)cc1`, the values for the composite z-score in experiment [1] and in experiment [2] were -0.0569 (inactive) and 0.0455, respectively. Besides, the z-score was -0.76 in experiment [3], -1.93 (inactive) in experiment [4], -0.248 (inactive) in experiment [5] and -0.143 (inactive) in experiment [6].
For the compound `COCCOC(=O)N1C(=O)[C@@]2(c3cc(C#Cc4ccc(OC)cc4)ccc31)[C@H](c1ccc(OCCO)cc1)N1[C@H](c3ccccc3)[C@H](c3ccccc3)OC(=O)[C@H]1[C@@H]2C(N)=O`, the values for the composite z-score in experiment [1] and in experiment [2] were 1.12 (inactive) and 0.758, respectively. The z-score in experiment [3] was -1.97; in experiment [4], -0.245 (inactive); in experiment [5] it was 0.105 (inactive); in experiment [6], 0.247 (inactive).
Take `COc1ccc([Si](C)(C)[C@@H]2[C@@H](CC(=O)N(CCO)Cc3ccccc3)O[C@]3(C(=O)N(C)c4c(Br)cc(C)cc43)[C@H]2C)cc1`: the composite z-score in experiment [1] is 0.48 (inactive); in experiment [2], 0.373. In addition, the z-score was -1.48 in experiment [3], -6.47 (inactive) in experiment [4], -0.743 (inactive) in experiment [5] and -1.69 (inactive) in experiment [6].
Consider `CC(=O)NCCCC[C@@H]1NC(=O)[C@H]2C[C@@H](C(=O)NCCCCCN)[C@@H](c3cccc(OCCO)c3)N2C1=O`, for which the composite z-score in experiment [1] was 0.149 (inactive); in experiment [2], 0.654. The z-score was 0.184 in experiment [3], -2.28 (inactive) in experiment [4], -1.11 (inactive) in experiment [5] and -0.661 (inactive) in experiment [6].
Turning to `CO[C@H]1O[C@H](CO)[C@@H](OC(=O)c2ccc(Br)cc2)[C@@H]2OC(=O)[C@H](Cc3cccc(Br)c3)C/C=C/C[C@@H](Cc3cccc(Br)c3)C(=O)O[C@@H]12`, the composite z-score in experiment [1] is 1.69 (inactive); in experiment [2], 0.675. The z-score in experiment [3] was -0.706; in experiment [4] it was -2.82 (inactive); in experiment [5] it was 0.373 (inactive); in experiment [6] it was 0.574 (inactive).
Take `C=C[C@H](C)[C@H](OC(=O)Nc1ccc(SC)cc1)c1ccc(O)c2ccccc12`: the composite z-score in experiment [1] was 0.273 (inactive); in experiment [2], 0.151. Also, the z-score in experiment [3] was -0.243; in experiment [4], -5.27 (inactive); in experiment [5], -0.08 (inactive); in experiment [6] it was -0.437 (inactive).
